# High-throughput results: PubChem BioAssay, National Center for Advancing Translational Sciences (NCATS)
# LmPK inhibitor: qHTS Assay for Inhibitors of Leishmania Mexicana Pyruvate Kinase (LmPK) | Potency, µM (series often up to 57.5 µM), inactives show at the highest dose activity change, negative = inhibition, hits mostly inhibitors | Q27686 | purified LmPK, Kinase-Glo ATP luminescence, 1 h | actives 0.37% (n = 290,000); note: potency is the fitted concentration of half-maximal effect; % is set by controls: 0 for no effect and ±100 for the full control effect
# Target sequence (Q27686 whole entry, looked up): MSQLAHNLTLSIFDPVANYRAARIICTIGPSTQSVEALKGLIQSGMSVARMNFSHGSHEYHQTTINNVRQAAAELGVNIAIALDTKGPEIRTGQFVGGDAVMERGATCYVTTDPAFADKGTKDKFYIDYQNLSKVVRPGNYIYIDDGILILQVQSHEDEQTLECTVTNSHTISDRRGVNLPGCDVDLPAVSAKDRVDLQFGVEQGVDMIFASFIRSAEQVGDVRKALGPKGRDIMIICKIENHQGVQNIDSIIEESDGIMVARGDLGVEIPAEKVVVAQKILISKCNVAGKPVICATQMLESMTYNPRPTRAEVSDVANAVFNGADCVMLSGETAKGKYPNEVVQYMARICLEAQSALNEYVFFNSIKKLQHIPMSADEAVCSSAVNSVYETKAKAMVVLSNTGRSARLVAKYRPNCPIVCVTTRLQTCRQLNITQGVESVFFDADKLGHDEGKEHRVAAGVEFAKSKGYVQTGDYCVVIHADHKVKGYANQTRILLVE
#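 Purified LmPK (0.1 nM) converted ADP (0.1 mM) to ATP with PEP (0.5 mM) in imidazole buffer pH 7.2 with KCl and MgCl2, 1 h at room temperature. ATP was read by Kinase-Glo luminescence; data normalized to uninhibited and no-enzyme controls.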
# Cycloheximide cs: Cycloheximide Counterscreen for Small Molecule Inhibitors of Shiga Toxin; cell reporter, cycloheximide protein synthesis inhibition counterscreen; max response, %; actives 12% (n = 300,000); AID 2314, 2010; in the data active = max response mostly above about 13%, no sharp cut-off; inactive = mostly below about 14%; note: read at 38.3 µM for the half of the compounds with a filed dose; 0% is about no effect
# Shiga inhibitor: A qHTS for Small Molecule Inhibitors of Shiga Toxin; Vero cells, Shiga toxin protein synthesis inhibition reporter; inhibition, % at 38.7 µM; actives 9.2% (n = 290,000); in the data active = inhibition mostly above about 28%, no sharp cut-off; inactive = mostly below about 43%; note: 0% is about no effect
# NS1 inh: qHTS Assay for Inhibitors of Influenza NS1 Protein Function; Potency, µM (highest dose often 46.1 µM), for the others: at the highest dose activity, positive = more growth; actives 0.4% (n = 270,000); AID 2326, 2010; calls by dose curve; note: potency is the fitted concentration of half-maximal effect; actives are rising curves; nearly all actives have a fitted effect of over 50% in size
#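 Recovery from NS1-induced slow growth read by OD600 in budding yeast switched to galactose assay medium (pH 6.0, -URA) at 1:100 dilution. Compound 23 nl per well; the matching strain lacking NS1 serves as control.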
# Giardia FBPA inh: qHTS Assay for Inhibitors of Fructose-1,6-bisphosphate Aldolase from Giardia Lamblia; purified Giardia FBPA; actives 0.71% (n = 290,000); Potency, µM (highest dose often 59.6 µM), for the others: top-dose activity, negative = inhibition, actives largely listed as inhibitors; A8B2U2; note: potency is the fitted concentration of half-maximal effect; % is set by controls: 0 for no effect and ±100 for the full control effect; nearly all actives have a fitted effect of over 55% in size
#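 Giardia FBPA (40 nM reagent) was preincubated 10 min at RT with compound (up to 57.5 uM final), then substrate plus GAPDH/TPI/NAD/arsenate coupling system with diaphorase/resazurin was added; resorufin fluorescence (525/598 nm) was read after 20 min.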
# * hit, by the source's call; i = inactive; ? = inconclusive; · = no result shown; [ ] = another dose, or the depositor's remark. Hits are enriched below; roughly 14% of the tested compounds scored in any of these assays. Unless noted, calls come from the whole dose curve; as a rule, active = well fitted curve in the direction sought with a large enough effect; inconclusive = small, poorly fitted or top-dose-only effect, or another doubt; inactive = no such curve, though single readings can be large; an effect the other way counts as inactive or inconclusive.
SMILES,LmPK inhibitor,Cycloheximide cs,Shiga inhibitor,NS1 inh,Giardia FBPA inh
COc1ccc(Br)cc1S(=O)(=O)NCCCN1CCOCC1,-4.6%,-2.8,10.9,0.7%,0.1%
O=C(NCCc1ccccn1)c1nc(Cn2cc(Br)cn2)no1,11.2%,-2.5,-10.6,3.1%,-6.3%
Cc1cc(C)c(S(=O)(=O)Nc2nccs2)c(C)c1,2.4%,-1.0,-9.2,-1.7%,-29.5%
O=C(NC(=S)Nc1ccc2c(c1)OCCO2)c1ccc(F)cc1Cl,2.6%,28.3*,33.8*,23.0%,2.0%
CC(C)(C)c1cc(CP(=O)(c2ccccc2)c2ccccc2)cc(C(C)(C)C)c1O,-3.4%,12.7*,·,-25.9%,10.5%
COC(=O)/C(=C/c1ccco1)NC(=O)c1ccccc1,0.9%,4.2,4.5,7.9%,-5.2%
COc1ccc2nc(Nc3nc4cc5c(cc4s3)OCO5)sc2c1,4.3%,22.6*,64.4*,15.8%,5.7%
CCOC(=O)Cc1csc(NC(=O)c2cc(C)cc(C)c2)n1,0.2%,-1.8,18.9,-5.0%,-8.2%
O=C(Nc1ccc(N2CCCC2)cc1)c1cccc(-c2cc3ccccc3oc2=O)c1,-2.2%,8.4,14.1,?,8.6%
c1ccc(Nc2cccc(Nc3ccccc3)c2)cc1,1.7%,44.2*,78.1*,-1.7%,-4.1%
O=C(/C=C/c1ccc(NC(=O)c2ccccc2-c2ccccc2C(=O)O)cc1)c1ccccc1,-2.3%,10.4*,37.4*,?,22.8%
O/N=C\c1ccc(-c2ccccc2)o1,-4.6%,21.3*,92.5*,-9.8%,0.3%
O=C(Nc1nc2c(s1)CCCC2)c1ccc(S(=O)(=O)N2CCCc3ccccc32)cc1,0.9%,10.3*,11.4,2.3%,4.4%
Oc1cccc(/C=N/N2CCCCC2)c1O,-8.8%,39.6*,95.6*,-2.5%,-11.7%
Cn1c(CO)cnc1S(=O)(=O)Cc1c(Cl)cccc1Cl,6.5%,1.1,-3.8,-1.2%,0.4%
CC(=O)Nc1ccc(C2=NNC(=NCC3CCCO3)SC2)cc1 (configuration not stated),3.0%,-0.8,59.8,14.0%,-6.5%
Cc1ccc(C(=O)Nc2ccc(C(=O)N/N=C/c3ccncc3)cc2)cc1,-12.9%,18.0,11.9,·,2.5%
CC(C)c1ccccc1NC(=O)CN1C(=O)c2ccccc2C1=O,0.1%,-1.8,-5.7,0.6%,12.7%
COc1ccc(OC)c(S(=O)(=O)N2CCN(CC(O)COc3ccc(C#N)cc3)CC2)c1 (configuration not stated),-6.2%,-5.8,-5.0,-9.6%,8.7%
CSc1ccc(CCNC(=O)c2cc(-c3ccccc3)c(N3CCOCC3)s2)cc1,4.1%,-5.8,-3.6,25.2%,9.0%
Cc1ccsc1/C=N/N=C1\C(=O)Nc2ccccc21,-2.0%,40.1*,49.0*,-15.6%,1.4%
CC(C)CNC(=O)C(=O)Nc1cc2c3c(c1)C(C)C(=O)N3CCC2 (configuration not stated),0.5%,1.4,-3.7,18.0%,·
COc1ccc(Nc2cc(Cl)nc(N)n2)cc1,-1.3%,29.4*,35.6,·,?
Cc1ccc(-n2nnc(-c3nccn3C)n2)cc1,14.1µM*,10.8*,6.9,-3.9%,1.4%
Cc1cc2nccc(-c3ccccn3)n2n1,-4.1%,-3.9,-5.3,·,2.2%
SMILES,LmPK inhibitor,Cycloheximide cs,Shiga inhibitor,NS1 inh,Giardia FBPA inh
O=S(=O)(c1ccc2c(c1)OCO2)N1CCN(S(=O)(=O)c2c(F)cccc2F)CC1,·,-4.6,-3.8,·,·
COc1ccc(OCc2nc(C#N)c(N3CCN(c4ccc(OC)cc4)CC3)o2)cc1,-0.6%,6.4,32.0,9.4%,-5.8%
CC(C)c1ccc(NC(=O)CSc2ncccc2C(=O)Oc2cccc([N+](=O)[O-])c2)cc1,1.7%,45.7*,35.8*,?,-10.8%
C/C(=N\NC(=O)c1ccc(C)cc1)c1c(C)[nH]n(-c2ccccc2)c1=O,3.9%,29.6*,99.0,-37.9%,13.3%
CN1CCN(c2ccc(NC(=O)COc3ccccc3[N+](=O)[O-])cc2)CC1,0.6%,6.5,22.4,2.1%,4.3%
CCc1nn2cc(-c3ccccc3)nc2s1,11.2µM*,6.4,4.7,-39.7%,-3.4%
COc1ccc(Cl)cc1-c1ccc(C(=O)O)o1,·,3.9,i,·,18.3%[89.2 µM]
CCCCCCCCCC(=O)O[C@H](CC(=O)O)C[N+](C)(C)C,·,·,·,·,1.7%
COc1ccc(N2CCN(C(=O)CCS(=O)(=O)c3ccc(OC)cc3)CC2)cc1,5.9%,-2.2,5.8,·,7.3%
CCS(=O)(=O)N1Cc2ccccc2CC1C(=O)Nc1ncc(C)s1 (configuration not stated),3.9%,40.5*,107.7*,-0.2%,-3.0%
COc1cc(C=O)ccc1OCCCOc1ccccc1[N+](=O)[O-],1.6%,47.8*,64.1*,-21.3%,-6.8%
COc1ncc2nc(-c3ccc(F)cc3)c(=O)n(CCC#N)c2n1,·,·,·,·,7.0%
CN(C)S(=O)(=O)c1cc(NC(=O)CNCc2ccccc2)ccc1Cl,-1.4%,41.1*,66.9*,1.6%,?
CCCNC(=O)CN1C(=O)c2ccccc2Sc2ncccc21,0.5%,-1.4,-5.9,3.8%,-2.0%
CN(Cc1ccco1)S(=O)(=O)c1nnc(NC(=O)c2ccccc2Cl)s1,2.8%,11.4,-8.3,8.3%,·
Cc1cccnc1NC(=O)c1cccc(S(=O)(=O)N2CCCc3ccccc32)c1,-3.2%,26.3*,18.9,3.7%,·
COCCCn1c(=O)c2sccc2n2c(CCCC(=O)NCc3cccc(OC)c3)nnc12,5.1%,-0.9,4.0,2.5%,·
CC(=O)Nc1ccc(N=Cc2ccc(OCc3ccccc3)cc2)cc1,-18.6%,35.0*,67.7*,-19.3%,-7.9%
Cc1ccc(C(=O)n2c(=S)nc3ccccn32)cc1,14.1µM*,48.8*,54.0*,-3.2%,0.0%
C[C@@H]1C=C[C@](Cc2ccccc2)(C(=O)NCC2CC2)N1C(=O)c1ccccc1,2.3%,70.3*,172.7*,1.5%,-6.9%
O=C(Nc1ccc2c(c1)C(=O)OC2)c1ccc(Cl)cc1,0.1%,18.2*,40.1,11.5%,-6.6%
Cc1ccc(CC(=O)N/N=C/c2ccc3c(c2)OCO3)cc1,-2.8%,25.8*,42.9*,·,2.1%
C[C@H]1C(=O)N(S(=O)(=O)c2ccc([N+](=O)[O-])cc2)[C@H]1c1ccc(F)cc1,·,-3.4,-7.4,·,5.5%
O=C(Nc1nc(-c2ccco2)cs1)c1ccccc1,23.6%,31.7*,36.2,-53.4%,-13.1%
CCc1cc(C=NC2CCCCC2)c(O)s1,2.7%,66.5*,118.6*,-2.8%,1.0%
SMILES,LmPK inhibitor,Cycloheximide cs,Shiga inhibitor,NS1 inh,Giardia FBPA inh
CCN1CCN(C(=O)/C=C/c2ccc(C)o2)CC1,-1.7%,7.3,-7.6,-6.0%,-17.8%
CC(C)(C)c1csc(NC(=O)c2ccc(Br)o2)n1,2.2%,47.3*,98.7*,-58.3%,·
Cc1csc(=O)n1CC(=O)OCc1cccc2ccccc12,-4.5%,44.6*,78.6*,-11.0%,-21.9%
O=C(CN1CCc2ccccc2C1)Nc1ccc(OC(F)(F)F)cc1,1.4%,-3.3,5.7,1.4%,-1.5%
O=C(Nc1ccccc1)C1=C[C@H](c2ccc3c(c2)OCO3)C[C@H](OCc2ccc(CO)cc2)O1,2.3%,72.6*,103.6*,13.4%,-18.3%
CC(NC(=O)c1ccccc1)(C(=O)O)C(=O)O,·,·,·,1.8%,·
Cc1cc(SCc2ccc(Cl)c(Cl)c2)nc(=O)[nH]1,-16.6%,27.7*,16.8,3.3%,·
CCn1c(SCC(=O)NC2CCCC2)nnc1C(C)C,-10.3%,-1.2,-2.1,7.4%,-3.1%
CCOC(=O)C(C)On1c(-c2cccc(Cl)c2)nc2ccc([N+](=O)[O-])cc21 (configuration not stated),8.5%,45.7*,101.9*,-152.3%,?
O=c1c(-c2nc3ccccc3s2)cccn1Cc1ccccc1,3.3%,51.2*,101.7*,-4.8%,-2.2%
